According to PubChem BioAssay AID1159580 (chemical genetic matrix, 2015):
“And” between values parts separate entries of the source, which are not always exact repeats. Equal entries are not always repeated. Out of some 5,500 compounds screened, about 2,000 (36%) were called active. Not shown: some 18% with an inconclusive outcome. Cut-off read from the data, not from the text of the source: active = normalized growth mostly below about 0.91 (no sharp cut-off); inconclusive = no clear call, values can overlap the other calls; inactive = mostly above about 0.92. The list shows a part of the results.

Experiment: chemical genetic growth profiling, strain panel (AID 1159580);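 note: tested at 20 µM; growth read once vehicle control cultures reached saturation at 30 °C; 1 = growth at the plate median or of vehicle wells; lower values mean less growth of the strain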
Settings: S. cerevisiae deletion strains, growth OD

Measured: normalized growth

COc1ccc(CN(CCN(C)C)c2ccccn2)cc1
inactive: locus YAL013W, strain DEP1, active compounds read low 0.971 | locus YAL021C, strain ccr4, active compounds read low 1.01 | locus YAL026C, strain drs2, active compounds read low 1.03 | locus YAL030W, strain snc1, active compounds read low 0.999 | locus YAL040C, strain CLN3, active compounds read low 0.955 | locus YBL061C, strain skt5, active compounds read low 1.01 | locus YBR009C, strain hhf1, active compounds read low 0.986 | locus YBR021W, strain FUR4, active compounds read low 0.995 | locus YBR023C, strain chs3, active compounds read low 1.03 | locus YBR171W, strain sec66, active compounds read low 1.02 | locus YBR229C, strain ROT2, active compounds read low 0.991 | locus YBR231C, strain swc5, active compounds read low 1.02 | locus YBR279W, strain paf1, active compounds read low 1.01 | locus YCL011C, strain gbp2, active compounds read low 1.03 | locus YCL016C, strain dcc1, active compounds read low 1.03 | locus YCL029C, strain bik1, active compounds read low 0.989 | locus YCL061C, strain MRC1 (second series), active compounds read low 0.986 | locus YCL069W, strain vba3, active compounds read low 1.01 | locus YCR088W, strain abp1, active compounds read low 1.02 | locus YDL005C, strain med2, active compounds read low 1.03 | locus YDL035C, strain GPR1, active compounds read low 0.996 | locus YDL040C, strain nat1, active compounds read low 1.01 | locus YDL074C, strain BRE1, active compounds read low 1.01 | locus YDL101C, strain DUN1, active compounds read low 0.993 | locus YDL134C, strain PPH21, active compounds read low 0.995 | locus YDL185W, strain tfp1, active compounds read low 0.951 | locus YDL192W, strain arf1, active compounds read low 0.978 | locus YDR001C, strain nth1, active compounds read low 1.01 | locus YDR069C, strain doa4, active compounds read low 1.01 | locus YDR101C, strain arx1, active compounds read low 0.982 | locus YDR137W, strain rgp1, active compounds read low 1.04 | locus YDR150W, strain NUM1, active compounds read low 1.02 | locus YDR159W, strain sac3, active compounds read low 0.992 | locus YDR162C, strain NBP2, active compounds read low 0.992 | locus YDR195W, strain ref2 0.966 | locus YDR297W, strain sur2, active compounds read low 1.01 | locus YDR318W, strain mcm21, active compounds read low 0.989 | locus YDR334W, strain swr1, active compounds read low 1 | locus YDR335W, strain msn5, active compounds read low 1.03 | locus YDR363W, strain ESC2, active compounds read low 1 | locus YDR388W, active compounds read low 0.998 | locus YDR392W, strain spt3, active compounds read low 1.04 | locus YDR502C, strain sam2, active compounds read low 0.979 | locus YEL003W, strain gim4, active compounds read low 1.02 | locus YEL037C, strain rad23, active compounds read low 1.01 | locus YEL061C, strain CIN8 (second series), active compounds read low 1.02 | locus YEL061C, strain CIN8, active compounds read low 0.999 | locus YER002W, strain NOP16, active compounds read low 1 | locus YER015W, strain faa2, active compounds read low 1.03 | locus YER016W, strain bim1, active compounds read low 1.02 | locus YER110C, active compounds read low 0.968 | locus YER111C, strain swi4, active compounds read low 1.01 | locus YER155C, strain BEM2 (second series), active compounds read low 1.02 | locus YER155C, strain BEM2, active compounds read low 0.983 | locus YER167W, strain BCK2, active compounds read low 1 | locus YFR010W, strain ubp6, active compounds read low 1 | locus YGL078C, strain dbp3, active compounds read low 0.998 | locus YGL086W, strain mad1, active compounds read low 0.988 | locus YGL167C, strain pmr1, active compounds read low 1.02 | locus YGL173C, strain kem1, active compounds read low 1.02 | locus YGL227W, strain vid30, active compounds read low 1.01 | locus YGL240W, strain doc1, active compounds read low 0.991 | locus YGL248W, strain PDE1, active compounds read low 0.999 | locus YGL253W, strain hxk2, active compounds read low 1.03 | locus YGR078C, strain PAC10, active compounds read low 0.983 | locus YGR135W, strain pre9, active compounds read low 0.988 | locus YGR229C, strain SMI1, active compounds read low 1.01 | locus YGR252W, strain gcn5, active compounds read low 1.12 | locus YHR013C, strain ard1, active compounds read low 1.08 | locus YHR027C, strain rpn1, active compounds read low 1.02 | locus YHR030C, strain SLT2, active compounds read low 0.992 and 1.05 | locus YHR079C, strain IRE1 (second series), active compounds read low 0.987 | locus YHR079C, strain IRE1, active compounds read low 1.06 | locus YHR094C, strain hxt1, active compounds read low 0.981 | locus YHR129C, strain ARP1, active compounds read low 1 | locus YHR142W, strain chs7, active compounds read low 1.05 | locus YHR200W, strain rpn10, active compounds read low 0.993 | locus YIL066C, strain RNR3, active compounds read low 0.995 | locus YIL073C, strain SPO22, active compounds read low 0.916 | locus YIL125W, strain kgd1, active compounds read low 0.973 | locus YIR030C, strain dcg1, active compounds read low 0.99 | locus YJL092W, strain hpr5, active compounds read low 1.02 | locus YJL095W, strain BCK1 (second series), active compounds read low 1 | locus YJL095W, strain BCK1, active compounds read low 1.01 and 1.03 | locus YJL115W, strain asf1, active compounds read low 1.02 | locus YJL129C, strain trk1, active compounds read low 1.03 | locus YJL134W, strain LCB3, active compounds read low 0.989 | locus YJL154C, strain vps35, active compounds read low 1.02 | locus YJL164C, strain tpk1, active compounds read low 1.02 | locus YJL166W, strain qcr8, active compounds read low 1.01 | locus YJL168C, strain set2, active compounds read low 0.993 | locus YJL187C, strain SWE1 (second series), active compounds read low 0.985 | locus YJR043C, strain POL32, active compounds read low 1.01
